This is a sample that favours compounds with a hit; in the whole collection about 0.78% have one here.
RGS8-Gao – regulators of human RGS8-Galphao interaction; P09471; multiplexed bead flow cytometry, RGS8-Galphao binding; actives lie on both sides; response (percent of control binding), % at 10 µM; hit rate 0.34% among 220,000; in the data active means response below about 60% or above about 140%; inactive means in between;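 further: Galphao activated as the GDP aluminium fluoride complex binding bead-coupled RGS8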
Target sequence (P09471 whole entry, looked up): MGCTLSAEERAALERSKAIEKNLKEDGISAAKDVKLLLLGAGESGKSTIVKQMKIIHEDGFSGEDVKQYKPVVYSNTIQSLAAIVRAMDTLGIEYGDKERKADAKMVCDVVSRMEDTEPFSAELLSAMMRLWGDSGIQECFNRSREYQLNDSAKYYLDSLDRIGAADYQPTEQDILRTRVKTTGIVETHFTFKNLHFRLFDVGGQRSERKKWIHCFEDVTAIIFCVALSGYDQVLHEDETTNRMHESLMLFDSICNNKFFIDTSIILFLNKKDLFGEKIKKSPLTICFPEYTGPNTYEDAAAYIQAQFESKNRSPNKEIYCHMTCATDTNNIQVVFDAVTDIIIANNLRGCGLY
RGS4-Gao reg – modulates binding of RGS4 to human Galphao. P09471. hit rate 0.33% among 220,000. binding response (% of control), % at 10 µM. AID 1415. Multiplexed bead flow cytometry; actives lie on both sides; in the data active means binding response below about 49% or above about 150%; inactive means in between;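 further: fluorescent Galphao activated with aluminum fluoride binding bead-coupled RGS4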
RGS16-Gao – RGS16-Galphao interaction regulator (human); O15492+P09471; hit rate 0.38% among 220,000; binding response (% of control), % at 10 µM; bead-based flow cytometry RGS16-Galphao binding, fluorescence; actives lie on both sides;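 further: Galphao activated by GDP with aluminum fluoride before binding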
RGS7-Gao – human RGS7-Galphao interaction regulation; P09471; Multiplexed bead flow cytometry, RGS7-Galphao binding; actives lie on both sides; binding response (% of control), % at 10 µM; hit rate 0.35% among 220,000; AID 1439; in the data active means binding response below about 49% or above about 150%; inconclusive means no clear call, values can overlap the other calls; inactive means in between;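 further: fluorescent Galphao held in activated GDP-AlF4 state binding bead-coupled RGS7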
RGS-Gao – modulates binding between human RGS4 and Galphao. multiplexed bead flow cytometry, RGS–Galpha-o binding. hit rate 99% among 1,600. shares compounds with RGS16-Gao. RGS4–Galpha-o binding response, % at 10 µM;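 further: fluorescently labeled Galpha-o bound to GDP with aluminium fluoride binding biotinylated RGS beads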
Biotin-avidin – counter-screen: compounds disrupting biotin binding to avidin beads; 1,700 tested, under 10 active; inhibition, % at 10 µM; shares compounds with RGS16-Gao; streptavidin beads, fluorescein-biotin binding, flow cytometry;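 active means inhibition above 50%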;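 further: median green fluorescence of gated singlet beads compared with DMSO control wells; 0% = DMSO wells and 100% = complete loss of bead fluorescence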
RGS8-Gao confirm – RGS8-Galphao interaction regulation, single point confirmation; binding response (% of control), % at 10 µM; bead-based flow cytometry RGS8-Galphao binding, fluorescence; actives lie on both sides; hit rate 3% among 1,700; AID 1836; shares compounds with RGS16-Gao; in the data active means binding response below about 72% or above about 130%; inactive means in between;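 further: Galphao activated as GDP AlF4 complex before binding bead RGS8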
RGS7-Gao single – confirmation of regulators of human RGS7-Galphao interaction; shares compounds with RGS16-Gao; bead-based flow cytometry RGS7-Galphao binding; actives lie on both sides; response (percent of control binding), % at 10 µM; hit rate 7.8% among 1,700; in the data active means response below about 75% or above about 130%; inactive means in between;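 further: fluorescent Galphao activated with GDP and aluminum fluoride binding bead-coupled RGS7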
RGS16-Gao single – confirmation of regulators of human RGS16-Galphao interaction. shares compounds with RGS16-Gao. bead-based flow cytometry, RGS16-Galphao binding; actives lie on both sides. response (% of control binding), % at 10 µM. hit rate 4% among 1,700; in the data active means response below about 74% or above about 130%; inactive means in between;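 further: Galphao activated as the GDP aluminium fluoride complex binding bead-coupled RGS16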
RGS4-Gao single – confirmation of regulators of human RGS4-Galphao interaction | hit rate 4% among 1,700 | RGS4-Galphao binding, multiplexed bead flow cytometry; actives lie on both sides | binding response (% of control), % at 10 µM | shares compounds with RGS16-Gao; in the data active means binding response below about 74% or above about 130%; inactive means in between
RGS19-Gao conf – RGS19-Galphao interaction regulation, single point confirmation; shares compounds with RGS16-Gao; bead-based flow cytometry RGS19-Galphao binding; actives lie on both sides; response (percent of control binding), % at 10 µM; hit rate 5% among 1,700; AID 1841; in the data active means response below about 50% or above about 160%; inactive means in between;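 further: 100% = no compound control and 0% = blank background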
Target sequence (P09471 whole entry, looked up): as above
Target sequence (P49795 whole entry, looked up): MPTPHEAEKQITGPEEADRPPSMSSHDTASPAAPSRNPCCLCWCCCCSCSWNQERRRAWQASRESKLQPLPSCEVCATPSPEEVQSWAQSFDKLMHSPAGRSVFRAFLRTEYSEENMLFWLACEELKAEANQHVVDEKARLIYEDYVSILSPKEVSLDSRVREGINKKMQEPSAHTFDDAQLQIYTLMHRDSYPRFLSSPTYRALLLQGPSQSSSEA
* hit, by the source's call; ? = inconclusive; / = no result given; [ ] = another dose, or the depositor's remark. Unless noted, how the calls were made is not given here.

SMILES	RGS8-Gao	RGS4-Gao reg	RGS16-Gao	RGS7-Gao	RGS-Gao	Biotin-avidin	RGS8-Gao confirm	RGS7-Gao single	RGS16-Gao single	RGS4-Gao single	RGS19-Gao conf
CCN1C(=O)C(CC(=O)Nc2ccc(OC)cc2)N(Cc2ccco2)C1=S (stereo not drawn)	143*[activator]	116	308	105	116*	-1	99	90	96	96	77
Cc1cc(C(=O)COc2ccc([N+](=O)[O-])cc2)c(C)n1C1CC1	105	110	108	?	/	/	/	/	/	/	/
CCC(C)(C)NC(=O)C1CCN(S(=O)(=O)c2cccs2)CC1	129	465*[activator]	364*[activator]	424*[activator]	/	3	101	102	101	101	85
O=C1NC(=O)/C(=C/c2cccc(O)c2)N1	/	/	/	/	/	-1	98	95	98	98	95
Fc1ccc(C(Nc2ccccn2)c2c[nH]c3ccccc23)cc1 (stereo not drawn)	141*[activator]	125	156	133	125*	0	104	103	102	103	111
O=C(NCCCN1CCOCC1)C(=O)NCc1ccco1	103	104	106	107	/	/	/	/	/	/	/
Cc1ccc(S(=O)(=O)N/N=C\c2cc([N+](=O)[O-])ccc2Cl)cc1	101	102	103	105	/	/	/	/	/	/	/
O=C(O)c1ccccc1Sc1ccccc1S(=O)(=O)NC1CCCCC1	7.1*	-11*	-4.7*	?	/	1	94	90	95	95	106
O=C1CC(SC(=Nc2ccccc2)Nc2ccccc2)C(=O)N1c1ccc(Cl)cc1 (stereo not drawn)	104	102	111	100	/	/	/	/	/	/	/
Cc1cccc(NC(=O)C2Cc3ccccc3CN2C(=O)OCc2ccccc2)c1C (stereo not drawn)	79	91	12*	90	91*	-2	111	102	118	102	116
CCc1c(C(=O)Nc2ccccc2)c(C)[nH]c(=S)c1C#N	69	99	-59*	102	99*	2	81	130*[activator]	79	100	84
CCOc1ccc(C(=O)/C=C/c2cc(OC)c(OC)c(OC)c2)cc1	100	102	101	?	/	/	/	/	/	/	/
CCCCSCCCNC(=S)Nc1ccccc1C	103	103	103	102	/	/	/	/	/	/	/
Cc1nc2ccc(F)cc2cc1C(=O)Nc1cccc(Cl)c1C	100	96	103	94	/	/	/	/	/	/	/
CC(C)N(C(=S)NC1CCCCC1)c1ccccc1	102	102	105	100	/	/	/	/	/	/	/
CNC(=O)COc1ccc(C=O)cc1OC	72	91	11*	86	91*	-1	101	98	100	100	97
CCN(CC)CCCOc1nc(C)nc2c1oc1ccccc12	105	121	121	110	/	/	/	/	/	/	/
CCN(CCNC(=O)Cn1cc2c(n1)CCCC2)c1ccccc1	102	100	107	101	/	/	/	/	/	/	/
COc1ccc(OC)c(/C=C2\SC(=S)N(Cc3cccnc3)C2=O)c1	84	89	14*	88	89*	-1	108	112	103	103	105
O=C(CCC(=O)Nc1ccc(Cl)cc1Cl)NNC(=O)[C@@H]1CCCC[C@@H]1C(=O)O	128	108	185*[activator]	107	108*	1	101	105	103	103	101
O=C(c1ccccc1/S(=N/S(=O)(=O)c1ccccc1)N1CCOCC1)N1CCOCC1 (stereo not drawn)	100	100	103	99	/	/	/	/	/	/	/
CCOc1ccc(NC(=O)CSC(N)=O)cc1	163*[activator]	100	243	106	100*	1	103	90	100	95	91
COc1ccc(/C=N/n2cnn(Cc3ccccc3Cl)c2=S)cc1	15*	23*	12*	?	/	-2	102	107	101	103	98
O=C(Cc1ccc(Br)cc1)Nc1ccc(Cl)cc1	98	92	95	95	/	/	/	/	/	/	/
Cc1ccc(N=CC2=C(O)CC(c3ccco3)CC2=O)cc1 (stereo not drawn)	96	99	97	95	/	/	/	/	/	/	/
SMILES	RGS8-Gao	RGS4-Gao reg	RGS16-Gao	RGS7-Gao	RGS-Gao	Biotin-avidin	RGS8-Gao confirm	RGS7-Gao single	RGS16-Gao single	RGS4-Gao single	RGS19-Gao conf
CCOC(=O)/C=C1\SCC(=O)N1CC(=O)Nc1ccc(C(C)C)cc1	142*[activator]	114	301	110	114*	-1	99	100	97	99	100
COc1cc(C(=S)N2CCOCC2)ccc1OC(=O)c1cc([N+](=O)[O-])c(C)c([N+](=O)[O-])c1	80	86	6.2*	91	86*	-1	102	98	102	101	95
CCOc1ccc2c(c1)n(CO)c(=S)n2CO	100	112	104	176*[activator]	112*	0	91	79	93	90	110
Cc1c(Cl)cccc1NC(=S)N1CCN(Cc2ccccc2)CC1	126	107	226	110	/	2	102	106	101	101	93
O=C(O)c1ccccc1S(=O)(=O)NCC(O)COC1CCCCC1 (stereo not drawn)	102	101	102	100	/	/	/	/	/	/	/
COc1ccc(Cl)cc1NC(=O)N1CCN(c2ccccc2OC)CC1	95	77	90	?	/	/	/	/	/	/	/
CCC(=O)NC(c1ccc(OC)cc1)c1c(O)ccc2ccccc12 (stereo not drawn)	101	103	98	103	/	/	/	/	/	/	/
Cc1ccc(-n2c(SCC(=O)NCCN3C(=O)CSC3=O)nnc2-c2ccccc2)cc1	78	90	18*	87	90*	0	100	103	100	102	94
CCN(c1ccc(N=Cc2c(O)n(Cc3ccc(OC)cc3)c(=O)c3ccccc23)cc1)C(C)C	103	124	120	163*[activator]	124*	2	116	309*[activator]	194*[activator]	221*[activator]	473*[activator]
COC(=O)c1ccc(Nc2nc(C)cc(C)n2)cc1	99	97	100	102	/	/	/	/	/	/	/
COc1ccc2c(c1)c(C(=O)N/N=C/c1cccc(O)c1)c(C)n2C	103	101	109	102	/	/	/	/	/	/	/
COC(=O)C(F)(F)Sc1c(C)[nH]c2ccccc12	111	119	117	158*[activator]	119*	0	104	100	102	102	102
O=C1C(=Cc2ccc(Br)o2)C(=O)c2ccccc21	32*	53	8.3*	1.6*	53*	/	/	/	/	/	/
COCCN1C(=O)c2ccccc2C(C(=O)NCCCN2CCCC2)C1c1c[nH]c2ccccc12 (stereo not drawn)	42*	38*	32	34*	/	1	105	94	101	99	93
